# KCNQ2 enhance: potentiators of rat KCNQ2 potassium channel | O88943 | CHO-K1 KCNQ2, FluxOR thallium flux fluorescence; hits give high values | B-score at 10 µM | 310,000 compounds, 0.54% hits | AID 2239;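 active = fluorescence ratio B-score at least 3 SD of library B-scores, with initial fluorescence B-score within 3 of them, cut at about 5.3 in these data; same plate scores as AID 2156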;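 note: B-score of peak minus minimum over baseline fluorescence ratio after K+ and Tl+ stimulus; positive B-score means potentiation of KCNQ2 with more thallium influx and brighter signal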
# Target sequence (O88943 whole entry, looked up): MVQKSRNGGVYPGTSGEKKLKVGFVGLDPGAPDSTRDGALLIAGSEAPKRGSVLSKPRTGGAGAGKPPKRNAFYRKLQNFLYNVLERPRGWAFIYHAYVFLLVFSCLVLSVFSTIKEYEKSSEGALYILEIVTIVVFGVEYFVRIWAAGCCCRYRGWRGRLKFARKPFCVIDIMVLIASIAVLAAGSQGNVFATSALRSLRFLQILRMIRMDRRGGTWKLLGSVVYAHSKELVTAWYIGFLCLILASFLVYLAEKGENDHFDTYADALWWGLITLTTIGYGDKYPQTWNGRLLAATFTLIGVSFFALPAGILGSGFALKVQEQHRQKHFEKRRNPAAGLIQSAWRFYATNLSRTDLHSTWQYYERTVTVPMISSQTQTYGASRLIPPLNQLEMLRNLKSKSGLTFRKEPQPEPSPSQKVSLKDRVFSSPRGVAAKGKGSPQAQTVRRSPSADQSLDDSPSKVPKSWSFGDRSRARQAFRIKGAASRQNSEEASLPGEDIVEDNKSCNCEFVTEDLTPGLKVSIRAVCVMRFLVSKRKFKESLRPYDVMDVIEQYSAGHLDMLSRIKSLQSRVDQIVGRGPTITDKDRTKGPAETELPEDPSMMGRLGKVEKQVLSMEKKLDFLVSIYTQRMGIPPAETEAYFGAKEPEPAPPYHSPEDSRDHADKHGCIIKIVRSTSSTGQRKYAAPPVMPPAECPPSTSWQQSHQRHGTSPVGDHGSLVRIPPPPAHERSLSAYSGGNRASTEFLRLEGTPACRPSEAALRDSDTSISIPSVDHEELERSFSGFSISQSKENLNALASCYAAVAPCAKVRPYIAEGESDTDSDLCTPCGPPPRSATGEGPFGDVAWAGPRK
# KCNQ2 block: blocks the rat KCNQ2 potassium channel. B-score at 10 µM. 310,000 compounds, 1.1% hits. CHO-K1 KCNQ2, FluxOR thallium flux, 20 min; hits give low values. AID 2156;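 active = fluorescence ratio B-score at most minus 3 library SDs, with starting brightness B-score within 2 library SDs, cut at about -5.5 in these data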
# Numbers without * were called inactive; i = inactive; . = not tested or not shown. The list is not random: actives were taken first. Their share in the collection is about 1.6%.
SMILES,KCNQ2 enhance,KCNQ2 block
CCCCC(OC(=O)CN1C(=O)COc2ccccc21)C(=O)NC1CCCCC1 (centres undefined),.,i
COc1ccccc1N1CCN(/N=C/c2cc(OC)c(OC)c(OC)c2)CC1,.,i
CCN(CC)C(=O)Cn1cc(S(=O)(=O)CC(=O)Nc2ccccc2C)c2ccccc21,0.06,i
O=C(Nc1ccccc1N1CCOCC1)C1(c2ccc(Cl)cc2)CCC1,-6.5,-6.5*
O=C(COC(=O)c1ccccc1Nc1ccccc1)Nc1ccccc1,5.8*,i
CCC(CC)C(=O)c1c[nH]c(C(=O)N2CCN(c3ccc(OC)cc3)CC2)c1,.,i
O=C(O)c1cnn(-c2nc(-c3cccc(F)c3)cs2)c1C(F)(F)F,0.46,i
CCCC[C@@H]1C[C@H]1[C@@H](NC(=O)c1cccs1)c1ccc(Cl)cc1,-8,-8*
Cc1cc(S(=O)(=O)Nc2ccc3ccccc3c2)c(C)s1,0.87,i
COc1ccc2nc(N=Nc3ccc(O)c4ccccc34)sc2c1,9.3*,i
O=C(O)c1ccccc1C(=O)N(Cc1ccccc1)Cc1ccccc1,.,i
O=S(=O)(c1ccc(Cl)c(NC(=S)Nc2ccccc2N2CCOCC2)c1)N1CCOCC1,0.82,i
CCN(C(=S)NC(=O)c1ccccc1Br)C1CCCCC1,12*,i
CCOC(=O)C1CCN(c2c(Nc3ccc(C)c(C)c3)c(=O)c2=O)CC1,.,i
O=C(CSc1nnc(CNC(=O)c2cccs2)o1)Nc1ccc(Cl)cc1,1.8,i
CCCN(C(=O)COc1ccc(Cl)cc1Cl)c1c(N)n(Cc2ccccc2)c(=O)[nH]c1=O,.,i
CCOC(=O)C1(CCOc2ccccc2)CCN(Cc2ccc(OCC)c(CO)c2)CC1,1.1,i
CCN(CC)S(=O)(=O)c1cccc(C(=O)NC(C(=O)NC2=NCCS2)C(C)C)c1 (centres undefined),0.24,i
CC(C)Cc1nc(N2CCN(C(=O)c3ccccc3)CC2)c(C#N)c2c1CCC2,-6.6,-6.6*
COC(=O)c1sccc1NC(=O)C1CC2CCC1C2 (centres undefined),1.1,i
Cc1cccc(C)c1OCCSc1nc2ccccc2n1CC(=O)O,.,i
COc1cc(C(=O)N(C)CCOc2ccccc2)ccc1OCC(=O)Nc1cccc(C(F)(F)F)c1,-6.7,-6.7*
CCc1ccccc1N1CCN(S(=O)(=O)c2cc(OC)ccc2OC)CC1,-7.1,-7.1*
CCc1cc(C(=O)N2CCCC(CNC(=O)c3ccc(-c4ccccc4)cc3)C2)no1 (centres undefined),.,i
COc1ccc(CCC(C)NCc2ccc(C(F)(F)F)cc2)cc1 (centres undefined),2.2,i
SMILES,KCNQ2 enhance,KCNQ2 block
O=C(CSc1ccc(F)cc1)Nc1nnc(-c2ccco2)o1,1.8,i
Cc1ccc(N(CC(=O)NC2CCCCC2)S(=O)(=O)c2cccs2)cc1,0.02,i
O=P(Cc1cc(Br)cc(Br)c1OCCO)(c1ccccc1)c1ccccc1,.,i
CC(=O)Nc1cccc(C(=O)OC(C)C(=O)NCc2ccc3c(c2)OCO3)c1 (centres undefined),0.22,i
COc1ccc2ccccc2c1C1CC(=O)N2CN(C)CSC2=C1C#N (centres undefined),-6.9,-6.9*
CC1CN(S(=O)(=O)c2cccc(C(=O)Nc3ccccc3N3CCCC3)c2)CC(C)O1 (centres undefined),.,i
Cc1c(Cl)ccc2c(C(=O)NCCN3CCCCC3)cc(-c3ccccn3)nc12,.,i
O=C(CSc1nc2ccccc2s1)c1ccc(O)cc1O,.,i
O=C(CN1C(=O)CC(c2ccccc2)=Nc2ccccc21)NCc1ccccc1,-5.6,-5.6*
CNS(=O)(=O)c1cccc(C(=O)NCC(C)(C)N2CCCCC2)c1,0.61,i
CCCCNc1c(-c2cccc(-c3ccc(OC)cc3)c2)nc2ccc(C)cn12,-6.1,-6.1*
S=C(Nc1ccc(Cl)c(Cl)c1)NN1CCOCC1,.,i
COc1ccc(-c2cc(-c3cc(C)ccc3O)[nH]n2)cc1,0.62,i
COc1ccc(-c2cc(C(F)(F)F)n3nc(C)cc3n2)cc1,.,i
CC(C)c1ccc(OCC(=O)N(c2ccccn2)C2CCCCC2)cc1,.,i
Cc1nc2c(c(=O)n1CCC1=CCCCC1)c1nc3ccccc3nc1n2/N=C/c1ccccc1,-5.7,-5.7*
COC(=O)c1cc(-c2cccs2)nn1-c1ccccc1,0.05,i
CCn1c(SCc2ccccc2)nc2ccccc2c1=O,8.2*,i
Cc1nn(C2CCS(=O)(=O)C2)c(Cl)c1/C=C/C(=O)OCC(=O)c1cc(C)n(-c2ccc(F)cc2)c1C (centres undefined),.,i
CS(=O)(=O)c1ccccc1-c1nnc(NC(=O)c2ccc3ncsc3c2)o1,.,i
CC(C)(C)c1ccc(C(=O)Nc2ccc(O)c3c(=O)cc(-c4ccccc4Cl)oc23)cc1,-7,-7*
COc1cc(CN2CCCC(N3CCN(c4ccc(F)cc4)CC3)C2)ccc1F (centres undefined),0.5,i
CCCOc1ccc(C(CC(=O)O)NC(=O)c2sc3ccccc3c2Cl)cc1 (centres undefined),0.21,i
Cc1coc2cc3oc(=O)c(CCC(=O)N4C[C@H]5C[C@@H](C4)c4cccc(=O)n4C5)c(C)c3cc12,0.78,i
Cc1cc(NC(=O)OC2CCCCC2)ccc1[N+](=O)[O-],0.89,i
SMILES,KCNQ2 enhance,KCNQ2 block
CCCCn1c(N)c(N(CCC(C)C)C(=O)CN2C(=O)C3CCCCC3C2=O)c(=O)[nH]c1=O (centres undefined),.,i
CCOc1cc(CNn2cnnc2)cc(Cl)c1OCC(=O)NC(C)(C)C,0.57,i
CCc1nnc(NC(=O)C2CCCN2C(=O)Nc2ccc(Cl)cc2)s1 (centres undefined),0.22,i
Cc1cc(C)c(S(=O)(=O)N(C)CC(N)=O)c(C)c1,-5.6,-5.6*
COc1ccc(CCN(C)C(=S)Nc2cccc(C)c2)cc1OC,.,i
C/C(=N\Nc1cccc(Cl)c1)C1(C)N(O)C(C)(C)C(c2ccco2)=[N+]1[O-] (centres undefined),-6.4,-6.4*
Cc1cc(=O)n2[nH]c(C)c(-c3ccccc3)c2n1,.,i
CCOc1ccc(Br)cc1C1=NN(C(C)=O)C(c2ccc([N+](=O)[O-])s2)O1 (centres undefined),.,i
Cc1ccc(NC(=O)CN(Cc2ccco2)Cc2ccccc2O)cc1C,-5.8,-5.8*
O=C(NCCc1ccc(Cl)cc1)c1cc(-c2ccccn2)nc2ccccc12,-6.5,-6.5*
Cc1cccc(NC(=O)c2nc(-c3ccccc3)n(-c3ccccc3)n2)c1C,-8.2,-8.2*
Oc1c(Cl)cc(Cl)cc1C=Nc1ccc(N2CCOCC2)cc1,4.3,i
Cc1ccc(-n2c(C)n[nH]c2=S)cc1C,.,i
CN(CCCCOc1ccc(F)cc1)Cc1ccccc1,1,i
COc1ccc(CC(=O)Nc2nnc(SCC(=O)NCc3ccco3)s2)cc1OC,0.05,i
O=C(CCc1ccccc1)N1CCCC(Nc2ccc(F)cc2)C1 (centres undefined),.,i
Oc1ccc(C=Nc2ccc(N3CCOCC3)cc2)c(O)c1,.,i
CCOC(=O)C1=C(CNCc2ccccc2Cl)NC(=O)NC1c1cccc([N+](=O)[O-])c1 (centres undefined),-6.3,-6.3*
CC1CC(NC(=O)Cc2ccc(Br)cc2)CC(C)(C)C1 (centres undefined),-5.7,-5.7*
N#CCSc1nc2scc(-c3cccs3)c2c(=O)n1CCc1ccccc1,-7,-7*
Cc1cccc(OCC(=O)Nc2ccccc2N2CCN(C(=O)C(C)C)CC2)c1C,-5.8,-5.8*
